GPR7 antag – GPR7 receptor antagonists, primary screen, cell-based, fluorescence, single concentration; 290,000 compounds, 1.1% hits; GPR7-expressing cells, fluorescence antagonist assay; inhibition, % at 4.4 µM; AID 1861, 2009; Neuropeptides B/W receptor type 1 (Homo sapiens), P48145; in the data active = inhibition above about 16%, passing the limit was not always enough;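 also: cells stimulated with the agonist NPW; 0% = agonist with vehicle and 100% = vehicle without agonist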
TMEM16A inh – TMEM16A chloride channel inhibitors, primary screen, cell-based, HTS; Anoctamin-1 (Mus musculus), Q8BHY3; HEK293 TMEM16A/YFP iodide influx fluorescence, ionomycin; normalized B-score (activity score, 25-100; higher = stronger inhibition) at 10 µM; 310,000 compounds, 1.2% hits;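 active = ratio plate-corrected score three or more library SD toward inhibition, starting fluorescence score within five deviations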;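 also: score derived from kinetic fluorescence span divided by baseline fluorescence per well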
CHT inh – inhibitors of human choline transporter CHT; High affinity choline transporter 1 (Homo sapiens), Q9GZV3; CHT-expressing cells, membrane potential dye, choline response; hits give low values; B-score at 10 µM; 310,000 compounds, 0.86% hits;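 active = B-score over 3 SD under the library average, and starting fluorescence ratio not unusually high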;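 also: choline stimulus applied at its EC90 after an EC20 pre-addition; B-score computed on integrated fluorescence ratio after choline addition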
CHT PAM – CHT positive allosteric modulators, primary screen, cell-based, membrane potential dye, choline EC20; B-score at 10 µM; AID 488977, 2010; CHT-expressing cells; hits give high values; LV-AA mutant CHT in HEK293 cells; 310,000 compounds, 0.49% hits; High affinity choline transporter 1 (Homo sapiens), Q9GZV3;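 active = initial fluorescence not abnormally high and integrated response B-score, plate-corrected, over 3 SD above library mean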
Kir21 block – inhibitors of mouse Kir2.1 inward-rectifier potassium channel; Inward rectifier potassium channel 2 (Mus musculus), P35561; HEK293-Kir2.1, FluxOR thallium flux fluorescence; hits give low values; B-score at 10 µM; 310,000 compounds, 0.85% hits; AID 1672, 2009;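 active = fluorescence ratio B-score at or below minus 3 SD of library scores, with starting-brightness B-score within 2 SD, cut at about -4.2 in these data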;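 also: channel flux triggered by added potassium and thallium sulfate stimulus; B-score of peak minus minimum fluorescence over baseline after thallium stimulus; more negative B-score means stronger Kir2.1 block with less thallium influx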
Target sequence (P35561 whole entry, looked up): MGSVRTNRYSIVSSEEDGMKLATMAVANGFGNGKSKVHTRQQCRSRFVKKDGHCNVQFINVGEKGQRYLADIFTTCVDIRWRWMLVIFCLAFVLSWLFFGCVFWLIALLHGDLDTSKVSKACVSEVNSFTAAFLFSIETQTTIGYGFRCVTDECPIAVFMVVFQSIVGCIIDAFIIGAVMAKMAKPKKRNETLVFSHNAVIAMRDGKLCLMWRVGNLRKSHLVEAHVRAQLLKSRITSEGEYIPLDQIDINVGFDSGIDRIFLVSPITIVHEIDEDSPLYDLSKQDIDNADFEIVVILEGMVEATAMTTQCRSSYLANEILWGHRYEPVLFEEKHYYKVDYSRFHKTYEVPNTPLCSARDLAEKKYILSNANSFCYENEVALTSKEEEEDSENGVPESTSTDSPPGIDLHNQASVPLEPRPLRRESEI
TMEM16A act – TMEM16A chloride channel activators or potentiators, primary screen, cell-based, HTS. AID 623877, 2012. HEK293 TMEM16A/YFP-H148Q/I152L, iodide quench fluorescence; hits give low values. B-score at 10 µM. 340,000 compounds, 0.3% hits;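 active = fluorescence-ratio B-score plate-corrected deviation score at least 3 library SD below zero, with starting fluorescence score within 5 deviations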;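 also: channel opened by trigger with iodide after compound preincubation; score built on the fluorescence ratio of max minus min over baseline; more negative score means more quench and so TMEM16A activation or potentiation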
GPR7 antag cf – GPR7 receptor antagonists, confirmation, cell-based, fluorescence, single concentration | AID 1952, 2009 | 2,400 compounds, 52% hits | GPR7-expressing cells, calcium fluorescence antagonist mode | shares compounds with GPR7 antag | inhibition, % at 4.4 µM; in the data active = inhibition above about 24%;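 also: stimulated with the GPR7 agonist NPW; 0% = agonist plus vehicle and 100% = vehicle alone without agonist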
MCHR1 antagonist – MCHR1 antagonists in cells, counter-screen for GPR7 antagonist project, cell-based, fluorescence, human; shares compounds with GPR7 antag; MCHR1-expressing cells, fluorescence antagonist assay; 2,400 compounds, 62% hits; inhibition, % at 4.4 µM; in the data active = inhibition above about 22%;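 also: 0% = vehicle with agonist and 100% = vehicle without agonist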
Numbers without * were called inactive. Rows were chosen to be rich in hits. Some 3.7% of all compounds tested hit in one or more screens of this group.

What do the screens show for `Cc1ccc(NC(=O)NC2CCCN2S(=O)(=O)c2ccc(Cl)cc2)cc1` (stereo not given)?
GPR7 antag: -17.2; TMEM16A inh: inactive; CHT inh: inactive; CHT PAM: inactive; Kir21 block: -0.9; TMEM16A act: inactive

How did C/C(=N/NC(=O)c1cccs1)c1cccc(NC(=O)C2CC2)c1 do in these assays?
GPR7 antag: 36.2*; TMEM16A inh: inactive; CHT inh: inactive; CHT PAM: inactive; Kir21 block: -0.05; TMEM16A act: inactive; GPR7 antag cf: -4.7; MCHR1 antagonist: 8.3

What do the screens show for `CS(=O)(=O)c1sc(C#N)c2c1C(=O)CC(c1ccccc1)C2` (stereo not given)?
GPR7 antag: 75.0*; TMEM16A inh: inactive; CHT inh: -7.11*; CHT PAM: inactive; Kir21 block: -5.9; TMEM16A act: -11*; GPR7 antag cf: 96.9*; MCHR1 antagonist: 93.8*

How did CC(Sc1nnc(-c2cccs2)n1Cc1ccccc1)C(=O)NCc1ccc2c(c1)OCO2 (stereo not given) do in these assays?
GPR7 antag: 26.1*; TMEM16A inh: inactive; CHT inh: inactive; CHT PAM: inactive; Kir21 block: 0.38; TMEM16A act: inactive; GPR7 antag cf: 19.4; MCHR1 antagonist: 18.6

What do the screens show for `Cc1ccc(S(=O)(=O)/N=C(\N)Nc2nc(C)c3cc(C)c(C)cc3n2)cc1`?
GPR7 antag: 30.4*; TMEM16A inh: inactive; CHT inh: inactive; CHT PAM: inactive; Kir21 block: 2.51; TMEM16A act: inactive; GPR7 antag cf: 13.6; MCHR1 antagonist: 20.7

How did N=c1c(C(=O)NCc2ccc(F)cc2)cc2c(=O)n3ccccc3nc2n1CC1CCCO1 (stereo not given) do in these assays?
GPR7 antag: 21.6*; TMEM16A inh: inactive; CHT inh: inactive; CHT PAM: inactive; Kir21 block: -0.24; TMEM16A act: inactive; GPR7 antag cf: 25.9*; MCHR1 antagonist: 12.5

What do the screens show for `O=C(NCc1ccccc1Cl)c1ccc(S(=O)(=O)Nc2cccc(C(F)(F)F)c2)cc1`?
GPR7 antag: 24.3*; TMEM16A inh: 100*; CHT inh: inactive; CHT PAM: inactive; Kir21 block: 0.28; TMEM16A act: inactive; GPR7 antag cf: 32.4*; MCHR1 antagonist: 46.2*

How did O=S(=O)(NC1c2cccc3cccc(c23)C1N1CCNCC1)c1ccc(Cl)cc1 (stereo not given) do in these assays?
GPR7 antag: 48.8*; TMEM16A inh: inactive; CHT inh: inactive; CHT PAM: inactive; Kir21 block: -2.94; TMEM16A act: inactive; GPR7 antag cf: 47.6*; MCHR1 antagonist: 46.8*

What do the screens show for `CCN(CC)P(=O)(Nc1ccccc1Br)c1ccc(N(C)C)cc1NC(=O)c1ccco1` (stereo not given)?
GPR7 antag: -12.4; TMEM16A inh: inactive; CHT inh: inactive; CHT PAM: inactive; Kir21 block: 0.78; TMEM16A act: inactive

Results for COc1cc(OC)c(S(=O)(=O)NCc2ccco2)cc1S(=O)(=O)NCc1ccco1 ?
GPR7 antag: -10.4; TMEM16A inh: inactive; CHT inh: inactive; CHT PAM: inactive; Kir21 block: -4.16; TMEM16A act: inactive

Results for COC(=O)c1cc(NC(=O)Nc2cccc(Cl)c2)ccc1Cl ?
GPR7 antag: 32.8*; TMEM16A inh: inactive; CHT inh: inactive; CHT PAM: inactive; Kir21 block: 1.3; TMEM16A act: inactive; GPR7 antag cf: 51.6*; MCHR1 antagonist: 77.3*

Results for COc1cccc(CC(=O)N2CCCC(CO)(Cc3ccc(F)cc3F)C2)c1 (stereo not given) ?
GPR7 antag: 26.0*; TMEM16A inh: inactive; CHT inh: inactive; CHT PAM: inactive; Kir21 block: 0.05; TMEM16A act: inactive; GPR7 antag cf: -6.7; MCHR1 antagonist: -8.8

How did CCn1cc(C(=O)OCC(=O)c2ccc(Cl)cc2)c(=O)c2ccc(C)nc21 do in these assays?
GPR7 antag: -11.8; TMEM16A inh: inactive; CHT inh: inactive; CHT PAM: inactive; Kir21 block: 0.07; TMEM16A act: inactive

How did CCOc1ccc(CC(=O)N/N=C(\C)c2cccnc2)cc1 do in these assays?
GPR7 antag: -7.3; TMEM16A inh: inactive; CHT inh: inactive; CHT PAM: inactive; Kir21 block: 1.38; TMEM16A act: inactive

How did CCNC(=S)N(CCc1c(C)[nH]c2ccc(Cl)cc12)Cc1ccco1 do in these assays?
GPR7 antag: 23.9*; TMEM16A inh: inactive; CHT inh: inactive; CHT PAM: inactive; Kir21 block: -3.34; TMEM16A act: inactive; GPR7 antag cf: 10.2; MCHR1 antagonist: 76.1*

What do the screens show for `O=C(CSc1nncs1)Nc1nccs1`?
TMEM16A inh: inactive; CHT inh: inactive; CHT PAM: inactive; Kir21 block: 1.16; TMEM16A act: inactive

What do the screens show for `COc1cccc(C(=O)COC(=O)CCC(=O)c2ccccc2)c1`?
GPR7 antag: -3.8; TMEM16A inh: inactive; CHT inh: inactive; CHT PAM: inactive; Kir21 block: -0.44; TMEM16A act: inactive

What do the screens show for `O=C(COC(=O)C1(c2ccc(Cl)cc2)CCCC1)N1CCc2ccccc21`?
GPR7 antag: -4.4; TMEM16A inh: inactive; CHT inh: inactive; CHT PAM: inactive; Kir21 block: 0; TMEM16A act: inactive

How did COCC(C)n1c(SCC(=O)Nc2oc(C)c3c(C)n[nH]c(=O)c23)nc2ccccc2c1=O (stereo not given) do in these assays?
GPR7 antag: -1.4; TMEM16A inh: inactive; CHT inh: inactive; CHT PAM: inactive; Kir21 block: -0.02; TMEM16A act: inactive

How did C=CCOc1c(CNC2CCCC2)cc(Cl)cc1OC do in these assays?
GPR7 antag: 26.2*; TMEM16A inh: inactive; CHT inh: inactive; CHT PAM: inactive; Kir21 block: -1.88; TMEM16A act: inactive; GPR7 antag cf: 15.0; MCHR1 antagonist: 8.9

What do the screens show for `CCOc1ccc(OCc2ccc(C(=O)N3CCCCC3)o2)cc1`?
GPR7 antag: -3.9; TMEM16A inh: inactive; CHT inh: inactive; CHT PAM: inactive; Kir21 block: -0.13; TMEM16A act: inactive

What do the screens show for `CCCCNC(=O)NS(=O)(=O)c1ccc(NC(=O)CCC(=O)c2cccs2)cc1`?
GPR7 antag: -8.8; TMEM16A inh: inactive; CHT inh: inactive; CHT PAM: inactive; Kir21 block: 0.59

Bioassay records (PubChem BioAssay)
